Sampled rows, rich in hits. Any-hit rate of the full collection: about 18%.
VDR inh = Inhibitors of the vitamin D receptor (VDR): qHTS | VDR-SRC2-3 peptide fluorescence polarization, 2 h | Potency, µM, without a hit: max response, negative = inhibition, hits mostly inhibitors | hit rate 0.93% among 400,000 | AID 504847, 2011
Target sequence (P11473 whole entry, looked up): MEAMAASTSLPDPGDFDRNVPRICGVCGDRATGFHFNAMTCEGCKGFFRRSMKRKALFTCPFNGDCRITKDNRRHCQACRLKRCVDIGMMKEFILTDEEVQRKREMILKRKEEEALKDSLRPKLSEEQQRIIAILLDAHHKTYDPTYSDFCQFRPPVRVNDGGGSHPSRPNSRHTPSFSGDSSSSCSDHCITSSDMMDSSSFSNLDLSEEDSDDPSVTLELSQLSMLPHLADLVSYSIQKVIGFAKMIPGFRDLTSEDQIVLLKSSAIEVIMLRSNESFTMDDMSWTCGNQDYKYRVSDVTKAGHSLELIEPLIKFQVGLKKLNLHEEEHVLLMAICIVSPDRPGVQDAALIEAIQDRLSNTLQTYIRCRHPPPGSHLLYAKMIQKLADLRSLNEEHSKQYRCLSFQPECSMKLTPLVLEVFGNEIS
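Inhibition of the VDR/SRC2-3 peptide interaction is quantified by fluorescence polarization. Compounds (23 nl, pintool) incubate with the reagents for 2 hours at ambient room temperature.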
PLK1 PBD block = qHTS for Inhibitors of PLK1-PDB (polo-like kinase 1 - polo-box domain): Primary Screen; Serine/threonine-protein kinase PLK1 (Homo sapiens), P53350; Plk1 PBD binding of FITC phosphopeptide, fluorescence polarization; Potency, µM, for inactives: max response, negative = inhibition, usual class: inhibitors; hit rate 2.8% among 360,000; AID 720504, 2013; note: series mostly up to about 57 µM; nearly all actives have a fitted effect of over 65% in size
DT40 TDP1 CPT = qHTS for Inhibitors of human tyrosyl-DNA phosphodiesterase 1 (TDP1): qHTS in cells in presence of CPT. chicken DT40 Tdp1-/-;hTDP1 cells + 20 nM CPT, ATP luminescence, 48 h. Potency, µM (series often up to 46.2 µM), without a hit: at the top dose activity change, negative = growth inhibition, usual class: inhibitors. hit rate 12% among 420,000. AID 686979, 2013; note: nearly all actives have a fitted effect of over 55% in size
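Cell growth measured by CellTiter-Glo luminescence after a minimum 48 h, 37 C compound exposure with 20 nM CPT in Tdp1-knockout DT40 cells stably expressing hTDP1, seeded 400/well; qHTS titration format.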
TDP1 block = qHTS Assay for Inhibitors of Tyrosyl-DNA Phosphodiesterase (TDP1); recombinant TDP1, AlphaScreen DNA substrate cleavage; Potency, µM (highest dose often 130 µM), inactives show at the top dose activity change, negative = inhibition, usual class: inhibitors; hit rate 0.28% among 350,000; note: nearly all actives have a fitted effect of over 40% in size
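Enzyme-compound mixtures sat 15 min at room temperature, followed by a 5 min reaction with 15 nM final substrate and 10 min with AlphaScreen beads. Recombinant human Tdp1 was used at 1 nM final.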
DT40 TDP1 no CPT = qHTS for Inhibitors of human tyrosyl-DNA phosphodiesterase 1 (TDP1): qHTS in cells in absence of CPT. DT40 Tdp1-/- hTDP1 cells, no CPT, ATP luminescence, 48 h. Potency, µM (highest dose often 46.2 µM), for inactives: top-dose activity change, negative = growth inhibition, usual class: inhibitors. hit rate 15% among 420,000; note: nearly all actives have a fitted effect of over 55% in size
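Camptothecin absent (DMSO only). Human TDP1-complemented DT40 knockout cells, 400 cells/well, 37 °C for minimum 48 hr; ATP measured via CellTiter-Glo, 30 min dark incubation, luminescence.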
GCN5L2 inh = qHTS Assay for Inhibitors of GCN5L2; Potency, µM (top dose mostly 58.9 µM), inactives show at the highest dose activity change, negative = inhibition, usual class: inhibitors; hit rate 0.21% among 390,000; GCN5L2 HAT assay, ThioGlo1 CoA-SH fluorescence; AID 504327, 2011
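Free CoA generated was detected with ThioGlo1 (50uM) fluorescence at Ex340nm/Em540nm, read immediately and after 20 min at room temperature. Enzyme, 20 nM in HEPES pH 7.5 buffer, saw compounds 15 min before adding 75uM H3(1-25) peptide and 70uM acetyl-CoA.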
An asterisk follows results filed as active; ? = inconclusive; / = no result shown; [ ] = dose if it differs, or a comment. Calls come from the whole dose curve; as a rule, active = well fitted curve in the direction sought with a large enough effect; inconclusive = small, poorly fitted or top-dose-only effect, or another doubt; inactive = no such curve, though single readings can be large; an effect the other way counts as inactive or inconclusive. % is set by controls: 0 for no effect and ±100 for the full control effect; potency is the fitted concentration of half-maximal effect.

SMILES | VDR inh | PLK1 PBD block | DT40 TDP1 CPT | TDP1 block | DT40 TDP1 no CPT | GCN5L2 inh
COc1ccc(-c2nc3c(c(=O)n(C)c(=O)n3C)n2CC2CC(c3ccccc3)=NO2)cc1OC (stereo not drawn) | 10.5% | -3.3% | 10.3µM* | / | 1.46µM* | /
CCc1ccc2c(CC(=O)NNC(=O)c3ccncc3)coc2c1 | 11.2% | 0.9% | 1.6% | 1.6% | 0.0% | -0.9%
C[C@H](CO)N1C[C@H](C)[C@@H](CN(C)Cc2ccc(C(F)(F)F)cc2)OCc2cnnn2CCCC1=O | / | -16.1% | 25.9µM* | / | ? | /
Cc1cccc([C@@H]2CN(C)CCc3c2cc(O)c(O)c3Cl)c1 | / | / | -66.3% | 14.1%[56.1 µM] | ? | /
CCCOc1cccn2c(N(C=O)Cc3ccc(OC)cc3)c(CC)nc12 | / | -5.8% | 16.4µM* | / | ? | /
FC(F)Sc1ccc(NC(=S)NC(c2ccccc2)c2ccccc2)cc1 | 2.0% | -11.6% | 4.61µM* | 2.5% | 10.3µM* | -7.7%
Nc1nc2[nH]cc(CCc3ccc(C(=O)N[C@@H](CCC(=O)O)C(=O)O)cc3)c2c(=O)[nH]1 | / | / | 0.0473µM* | / | 0.0299µM* | /
O=C(Nc1cccc(C(=O)N2CCN(c3cccc(Cl)c3)CC2)c1)c1nsc2ccccc12 | 13.3% | / | 18.4µM* | -2.7% | 16.4µM* | -20.5%
COc1ccc2oc(C(=O)N3CCN(C/C=C/c4ccccc4)CC3)c(C)c2c1 | 11.0% | -9.0% | -16.5% | 6.3% | -29.8% | -6.1%
CCOC(=O)[C@H]1[C@H]2COc3ccc(C)cc3[C@@H]2N2C(=O)c3ccccc3NC(=O)[C@@]12C | -20.5% | -3.9% | ? | 0.5% | -10.2% | -6.8%
CCn1c(=O)c(C(=O)CN(C)Cc2cccc(OC)c2OC)c(N)n(Cc2ccccc2)c1=O | 0.3% | -32.6% | ? | 1.1% | 14.6µM* | -2.2%
COc1ccccc1/C=C1\Oc2cc(OC(=O)N3CCOCC3)ccc2C1=O | -14.7% | -14.8% | 14.6µM* | 2.8% | 23.1µM* | 3.5%
Cc1c(C(=O)N2CCCCC2C)sc2ncnc(N3CCc4ccccc4C3)c12 (stereo not drawn) | 2.7% | -7.6% | ? | 1.2% | 13µM* | -15.8%
COc1cc(NC(=S)NCCC(c2ccccc2)c2ccccc2)cc(OC)c1 | -9.6% | 32.9% | ? | 0.0% | 18.4µM* | -8.6%
O=C(N/N=C/c1sc(=O)n(Cc2ccc(Br)cc2)c1Cl)c1ccco1 | 9.8% | -7.0% | ? | 39.8µM* | ? | -24.2%
O=C(NC1CCN(Cc2ccccc2)CC1)c1ccc(Cn2c(=S)[nH]c3ccc(N4CCOCC4)cc3c2=O)cc1 | -13.7% | -5.3% | ? | 4.9% | ? | -4.8%
COC(=O)c1ccc2nc(-c3ccc(Cl)cc3)c(Cc3cccc(Cl)c3)n2c1 | / | 12.2% | ? | / | 18.4µM* | /
Cc1cccn2c(=O)c(C(=O)NCc3cccc(F)c3)cnc12 | -8.9% | / | -2.8% | -1.5% | ? | -0.9%
CCOc1ccccc1NC(=O)c1c(NCc2ccc(OC)c(OC)c2OC)sc2c1CCC(C)C2 (stereo not drawn) | -4.4% | / | ? | 1.9% | 18.4µM* | -6.6%
Cc1ccc2cc(CCNS(=O)(=O)c3ccc(F)cc3)c(=O)[nH]c2c1 | -11.2% | 4.2% | 20.6µM* | 5.2% | 18.4µM* | -4.8%
O=C(Cn1c2c(c(-c3ccccc3Cl)cc1=O)CCC2)NCCCN1CCOCC1 | 11.3% | 2.0% | ? | / | -24.7% | -15.2%
Cc1nnc(NC(=O)CSC2=NN3CCCC(=O)N=C3S2)s1 | -9.2% | -13.5% | -25.5% | -6.7% | -21.0% | -3.4%
Cc1nc2c(C(=O)NCCC(C)C)c[nH]n2c(=O)c1Cc1ccccc1F | -5.9% | 21.2µM* | ? | 9.5% | ? | -8.7%
COc1ccc(C2Nc3ccccc3C(=O)N2c2ccc(Cl)cc2)cc1COc1ccc(NC(C)=O)cc1 (stereo not drawn) | -20.2% | / | ? | 0.2% | 14.1µM* | /
CCCc1cc(=O)oc2c(CN3CCN(C)CC3)c(O)ccc12 | 8.0% | 1.6% | -12.0% | / | 22.2% | -21.4%
SMILES | VDR inh | PLK1 PBD block | DT40 TDP1 CPT | TDP1 block | DT40 TDP1 no CPT | GCN5L2 inh
COc1ccc(CNCC(O)(c2ccc(F)cc2)c2ccc(F)cc2)cc1 | -6.2% | -8.1% | ? | 0.0% | 13µM* | 0.6%
S=c1[nH]c2cc3c(cc2[nH]1)OCCO3 | 1.4% | -19.6% | -26.8% | / | -16.9% | -3.2%
COc1ccc([C@@H]2C[C@H]3[C@@H](CN2S(=O)(=O)c2ccccc2)C(=O)C[C@@H](c2cccc4ccccc24)N3S(=O)(=O)c2ccc(C)cc2)cc1 | / | -5.0% | 11.1% | / | 0.9% | /
CCOC(=O)N1CCC(NCCNC(=O)c2ccc(F)c(F)c2)CC1 | -2.5% | 2.5% | 1.6% | 0.1% | -13.2% | 1.3%
Cc1cc(C)c(S(=O)(=O)NCc2csc(-c3ccccc3)n2)c(C)c1 | 12.8% | / | ? | 2.5% | ? | -7.8%
CC(C)CCn1c(Oc2ccc(Cl)cc2)nc2c1c(=O)n(C)c(=O)n2C | 26.7% | -5.9% | ? | 1.1% | ? | -3.6%
CCCCCCCCCCn1ccc(=N)cc1 | -3.1% | -5.3% | 0.0058µM* | 5.6% | 0.0184µM* | -6.0%
CCn1ccnc1CNC(=O)c1cc(COc2ccc(F)cc2F)on1 | -12.4% | 0.8% | 1.1% | 3.6% | 3.8% | -3.7%
CC1(C)Cc2c(sc3nc(-c4ccccc4)n(N)c(=O)c23)CO1 | -24.5% | -16.1% | -36.7% | 1.9% | -30.9% | 0.1%
Cn1c(CC(=O)Nc2ccccc2)cc2ccccc21 | -6.9% | -0.4% | 7.31µM* | / | ? | 0.6%
CCC(=O)c1c[nH]c(C(=O)NCc2ccco2)c1 | -3.0% | 0.1% | 1.0% | -1.1% | -5.4% | -7.8%
CC(=O)Nc1ccc(S(=O)(=O)N2CCN(C(=O)C3COc4ccccc4O3)CC2)cc1 (stereo not drawn) | -1.2% | -1.5% | -29.0% | 4.4% | ? | -1.6%
CCOC(=O)N1CCC(NS(=O)(=O)c2cc(C(=O)OC)n(C)c2)CC1 | -1.6% | -0.5% | 5.3% | / | -7.2% | -3.8%
Cc1ccc2c(c1)[C@H]1[C@H](CO2)[C@H](c2ccccc2)[C@]2(C)C(=O)Nc3ccc(Cl)cc3C(=O)N12 | -2.2% | 3.7% | ? | -0.4% | 14.6µM* | -9.7%

Compound activity: PubChem, National Center for Advancing Translational Sciences (NCATS)
